Reference: PubChem BioAssay (NCATS)
Inconclusive results are not listed. Values without a mark were called inactive. The source made the active and inactive calls. Calls come from the whole dose curve; as a rule, active = well fitted curve in the direction sought with a large enough effect; inconclusive = small, poorly fitted or top-dose-only effect, or another doubt; inactive = no such curve, though single readings can be large; an effect the other way counts as inactive or inconclusive.

experiment: BET inhibitor-based combinations targeting novel dependencies in MECOM-rearranged (r) AML: HNT-34 cell line (AID 2202234); settings: HNT-34 AML viability, CellTiter-Glo luminescence, 48 h; series mostly up to 46 µM; viability (% of control): at the top concentration; note: nearly all actives have a fitted effect of over 35% in size
Method in brief: (§1)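 Cells at 500/well were exposed for 48 hr to MIPE v5.0 drugs as 11-point dose curves. Viability was read by CellTiter-Glo luminescence and normalized to DMSO and empty-well controls. Activity was expressed as AUC and per-cell-line Z-AUC.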
Potency is the fitted concentration of half-maximal effect.

SMILES | Potency
N#Cc1ccc(COC[C@H]2O[C@@H](n3c(NCc4ccc(Cl)c(Cl)c4)nc4c(N)ncnc43)[C@H](O)[C@@H]2O)cc1 | 2.95 µM (active)
CCOC(=O)[C@@H](N)Cc1ccc(-c2cc(O[C@H](c3ccc(Cl)cc3-n3ccc(C)n3)C(F)(F)F)nc(N)n2)cc1 | 23.5 µM (active)
O=C(/C=C\n1cnc(-c2cc(C(F)(F)F)cc(C(F)(F)F)c2)n1)N1CC(F)(F)C1 | 5.25 µM (active)
CCCc1cc(C)[nH]c(=O)c1CNC(=O)c1cc(-c2ccc(N3CCN(C(C)C)CC3)nc2)cc2c1cnn2C(C)C | 20.9 µM (active)

experiment: BET inhibitor-based combinations targeting novel dependencies in MECOM-rearranged (r) AML: UCSD-AML1 cell line (AID 2202235); settings: UCSD-AML1 AML cells viability, CellTiter-Glo, 48 h; series mostly up to 46 µM; viability (% of control): at the top concentration; note: nearly all actives have a fitted effect of over 40% in size;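 for viability (% of control): plate controls were DMSO vehicle wells for no effect and blank wells for full effect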
Method in brief: as §1

SMILES | Potency | viability (% of control)
N#Cc1ccc(COC[C@H]2O[C@@H](n3c(NCc4ccc(Cl)c(Cl)c4)nc4c(N)ncnc43)[C@H](O)[C@@H]2O)cc1 | 2.63 µM (active) | –
CCOC(=O)[C@@H](N)Cc1ccc(-c2cc(O[C@H](c3ccc(Cl)cc3-n3ccc(C)n3)C(F)(F)F)nc(N)n2)cc1 | – | 113%
O=C(/C=C\n1cnc(-c2cc(C(F)(F)F)cc(C(F)(F)F)c2)n1)N1CC(F)(F)C1 | 0.934 µM (active) | –
CCCc1cc(C)[nH]c(=O)c1CNC(=O)c1cc(-c2ccc(N3CCN(C(C)C)CC3)nc2)cc2c1cnn2C(C)C | 16.6 µM (active) | –

experiment: BET inhibitor-based combinations targeting novel dependencies in MECOM-rearranged (r) AML: AML-191 cell line (AID 2202236; note: nearly all actives have a fitted effect of over 35% in size); settings: AML-191 viability, CellTiter-Glo luminescence, 48 h; series mostly up to 46 µM; viability (% of control): at the top concentration
Method in brief: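 AML cell lines seeded at 500 cells/well, treated with 11-point dose curves for 48 h. Viability by CellTiter-Glo luminescence, normalised to DMSO and empty wells; activity expressed as AUC and per-cell-line Z-transformed AUC.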

SMILES | Potency
CCOC(=O)[C@@H](N)Cc1ccc(-c2cc(O[C@H](c3ccc(Cl)cc3-n3ccc(C)n3)C(F)(F)F)nc(N)n2)cc1 | 23.5 µM (active)
O=C(/C=C\n1cnc(-c2cc(C(F)(F)F)cc(C(F)(F)F)c2)n1)N1CC(F)(F)C1 | 1.32 µM (active)
CCCc1cc(C)[nH]c(=O)c1CNC(=O)c1cc(-c2ccc(N3CCN(C(C)C)CC3)nc2)cc2c1cnn2C(C)C | 29.5 µM (active)
